# From PubChem BioAssay (NCATS)
# “And” between values parts separate entries of the source, which are not always exact repeats. Equal values may be shown once. Records with an inconclusive call do not appear. A structure can be active in one record and inactive in another. The source made the active and inactive calls. The call rests on the fitted dose curve; in most records, active means well fitted inhibition curve with a large enough effect; inconclusive means small, poorly fitted or top-dose-only effect; inactive means no such curve, though single readings can be large or run the other way.
# Biological target: Cytochrome P450 2C19 (Homo sapiens) (UniProt P33261)
# Assay: qHTS Assay for Inhibitors and Substrates of Cytochrome P450 2C19 (AID 899); further: nearly all actives have a fitted effect of over 60% in size
# Settings: recombinant CYP2C19, luciferin-H EGE luminescence; series mostly up to 57.1 µM; activity, negative = inhibition: at the top concentration
# Experimental: NIH Molecular Libraries Screening Centers Network [MLSCN]
# NIH Chemical Genomics Center [NCGC]
# The P450 gene superfamily is involved in the metabolism and clearance of xenobiotics. This assay used human CYP2C19 to measure the hydroxylation of ethylene glycol ester of 6' deoxyluciferin (Luciferin-H EGE; […]) to luciferin. The luciferin is then measured by luminescence after the addition of a luciferase detection reagent. Luciferin-H EGE concentration in the assay was equal to its KM for CYP2C19. Inhibitors and some substrates limit the production of luciferin, and decrease measured luminescence.
# NCGC Assay Protocol Summary:
# Two uL of enzyme and substrate mix (final concentrations: 5nM CYP2C19, 10uM Luciferin-H EGE, 50mM KPO4) were dispensed into a white, solid bottom 1536-well microtiter plate. 23nL of compound was transferred by a pin tool. The plate was incubated at 37C for 10 min. Two uL of an NADPH regeneration solution (Promega supplied reagent) was dispensed and the reaction was allowed to continue for 60 min at 37C. Then the reaction was stopped by reconstituted luciferin detection buffer. After another 20 min of incubation the plate was read on the ViewLux (Perkin Elmer) at 60 sec exposure and 2x2 binning. This protocol was carried out with Promega-Glo reagents and further information can be found at http://www.promega.com/tbs/tb325/tb325.pdf. Data were normalized to the to AC100 inhibition (57uM ketoconazole).
# Keywords: P450, CYP2C19, Luciferase, MLSMR, MLSCN, NIH Roadmap, qHTS, NCGC
# On the % scale 0 is the no-effect control and ±100 the full control effect; potency means the concentration at half of the fitted maximal effect.
# Cytochrome P450 2C19 (Homo sapiens), sequence (P33261 whole entry, looked up): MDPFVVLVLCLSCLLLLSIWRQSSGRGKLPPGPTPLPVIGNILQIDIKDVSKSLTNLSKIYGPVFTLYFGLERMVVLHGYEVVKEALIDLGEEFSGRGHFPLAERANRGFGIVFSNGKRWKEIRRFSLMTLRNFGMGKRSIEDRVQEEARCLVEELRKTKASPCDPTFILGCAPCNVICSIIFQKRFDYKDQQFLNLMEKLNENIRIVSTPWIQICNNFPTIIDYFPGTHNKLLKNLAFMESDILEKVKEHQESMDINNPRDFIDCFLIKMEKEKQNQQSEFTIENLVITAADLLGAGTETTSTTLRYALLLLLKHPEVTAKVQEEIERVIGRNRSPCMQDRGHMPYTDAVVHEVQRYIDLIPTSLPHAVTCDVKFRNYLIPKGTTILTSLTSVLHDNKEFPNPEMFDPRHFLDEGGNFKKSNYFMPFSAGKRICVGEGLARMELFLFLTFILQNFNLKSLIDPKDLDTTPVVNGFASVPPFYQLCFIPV
Compound,Potency,"activity, negative = inhibition"
CN(C)CCCN1c2ccccc2CCc2ccc(Cl)cc21,inactive,–
Cn1c(=O)c2c(ncn2C)n(C)c1=O,inactive,–
CS(=O)(=O)Nc1ccc([N+](=O)[O-])cc1Oc1ccccc1,–,-19.2% (inactive)
Clc1ccccc1C(c1ccccc1)(c1ccccc1)n1ccnc1,10 µM (active),–
N[C@@H](Cc1c[nH]c2ccc(O)cc12)C(=O)O,–,13.8% (inactive)
O=c1c(-c2ccc(O)cc2)coc2cc(O)cc(O)c12,inactive and 20 µM (active),–
Clc1ccc2c(c1)C(N1CCNCC1)=Nc1ccccc1O2,–,1.38% (inactive)
NC(=O)OCC(COC(N)=O)c1ccccc1,–,31.4% (inactive)
CN1C(C(=O)Nc2ccccn2)=C(O)c2ccccc2S1(=O)=O,inactive and 6.31 µM (active),–
COc1nc(C)nc(Cl)c1NC1=NCCN1,–,59.7% (inactive)
COc1ccc2c(c1)c(CC(=O)O)c(C)n2C(=O)c1ccc(Cl)cc1,–,-19.9% (inactive)
COC(=O)Nc1nc2ccc(C(=O)c3cccs3)cc2[nH]1,–,-17% (inactive)
O=c1[nH]cc(F)c(=O)[nH]1,–,50.2% (inactive)
O=C1N(c2ccccc2)c2ccccc2C1(Cc1ccncc1)Cc1ccncc1,3.16 µM (active) and 199 nM (active),–
CCC1(c2ccccc2)C(=O)NCNC1=O,–,34.4% (inactive)
Cc1cc(C(C)(C)C)c(O)c(C)c1CC1=NCCN1,–,2.2% (inactive)
CCOC(=O)c1ncn2c1CN(C)C(=O)c1cc(F)ccc1-2,–,14.4% (inactive)
